High-throughput results (PubChem)
KAT2A inh: qHTS Assay for Inhibitors of GCN5L2 | Histone acetyltransferase KAT2A (Homo sapiens), Q92830 | GCN5L2 HAT assay, ThioGlo1 CoA-SH fluorescence | Potency, µM (doses to about 58.9 µM), for the others: top-dose activity change, negative = inhibition, most hits filed as inhibitors | 390,000 compounds, 0.21% hits | AID 504327, 2011
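Fluorescence readout, Ex340nm/Em540nm: ThioGlo1 (50uM final) reacts with free CoA thiol released as 20nM GCN5L2 acetylates H3(1-25) peptide (75uM) using acetyl-CoA (70uM). Compound and enzyme sat 15 min beforehand; 20 min room-temperature reaction.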
PLK1 PBD block: qHTS for Inhibitors of PLK1-PDB (polo-like kinase 1 - polo-box domain): Primary Screen | Plk1 PBD binding of FITC phosphopeptide, fluorescence polarization | Potency, µM, without a hit: max response, negative = inhibition, hits mostly inhibitors | 360,000 compounds, 2.8% hits | AID 720504, 2013; also: series mostly up to about 57 µM; nearly all actives have a fitted effect of over 65% in size
Target sequence (P53350 whole entry, looked up, the tested form may be a part): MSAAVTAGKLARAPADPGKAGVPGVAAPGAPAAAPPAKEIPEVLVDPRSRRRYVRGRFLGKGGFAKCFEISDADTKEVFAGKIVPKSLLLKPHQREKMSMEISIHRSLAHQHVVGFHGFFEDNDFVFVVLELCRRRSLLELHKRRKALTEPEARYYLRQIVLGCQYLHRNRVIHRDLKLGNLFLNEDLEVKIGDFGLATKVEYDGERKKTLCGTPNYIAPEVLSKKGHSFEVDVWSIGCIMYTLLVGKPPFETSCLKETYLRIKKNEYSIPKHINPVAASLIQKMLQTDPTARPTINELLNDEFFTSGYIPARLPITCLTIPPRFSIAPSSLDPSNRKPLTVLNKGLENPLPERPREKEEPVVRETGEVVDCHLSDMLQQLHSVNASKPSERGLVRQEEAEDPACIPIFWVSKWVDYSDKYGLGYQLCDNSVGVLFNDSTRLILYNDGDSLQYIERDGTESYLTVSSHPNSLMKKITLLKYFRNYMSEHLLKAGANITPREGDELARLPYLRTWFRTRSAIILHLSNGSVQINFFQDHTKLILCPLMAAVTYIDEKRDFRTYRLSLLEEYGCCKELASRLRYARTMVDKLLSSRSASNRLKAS
VDR inhibitor: Inhibitors of the vitamin D receptor (VDR): qHTS; 400,000 compounds, 0.93% hits; VDR-SRC2-3 peptide fluorescence polarization, 2 h; AID 504847, 2011; Potency, µM, for the others: max response, negative = inhibition, most hits filed as inhibitors
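Fluorescence polarization assay measuring small-molecule disruption of VDR binding to the coregulator peptide SRC2-3. Compounds were pin-transferred (23 nl) into the reagent mix and incubated 2 h at room temperature before reading.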
TDP1 block: qHTS Assay for Inhibitors of Tyrosyl-DNA Phosphodiesterase (TDP1); Tyrosyl-DNA phosphodiesterase 1 (Homo sapiens), Q9NUW8; recombinant TDP1, AlphaScreen DNA substrate cleavage; Potency, µM (titrated, usually from 130 µM), for the others: at the top dose activity change, negative = inhibition, actives largely listed as inhibitors; 350,000 compounds, 0.28% hits; also: nearly all actives have a fitted effect of over 40% in size
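E. coli-derived human Tdp1, 1 nM final. Cpd preinc 15 min RT; substrate 15 nM final, 5 min RT; AS bead mix 10 ug/ml final, 10 min RT. Signal loss = tyrosine-FITC cleavage. No-enzyme wells = max signal.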
DT40 TDP1 no CPT: qHTS for Inhibitors of human tyrosyl-DNA phosphodiesterase 1 (TDP1): qHTS in cells in absence of CPT; DT40 Tdp1-/- hTDP1 cells, no CPT, ATP luminescence, 48 h; Potency, µM (highest dose often 46.2 µM), without a hit: at the highest dose activity change, negative = growth inhibition, usual class: inhibitors; 420,000 compounds, 15% hits; also: nearly all actives have a fitted effect of over 55% in size
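Cells were dispensed at 400 per well, compounds added by pin tool, plates incubated ≥48 hr at 37 °C, then CellTiter-Glo added for 30 min at room temperature before luminescence reading. Line: DT40 Tdp1-/- complemented with hTDP1; camptothecin omitted.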
DT40 TDP1 CPT: qHTS for Inhibitors of human tyrosyl-DNA phosphodiesterase 1 (TDP1): qHTS in cells in presence of CPT | chicken DT40 Tdp1-/-;hTDP1 cells + 20 nM CPT, ATP luminescence, 48 h | AID 686979, 2013 | Potency, µM (top dose mostly 46.2 µM), for the others: at the highest dose activity change, negative = growth inhibition, most hits filed as inhibitors | 420,000 compounds, 12% hits; also: nearly all actives have a fitted effect of over 55% in size
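Cell growth measured by CellTiter-Glo luminescence after a minimum 48 h, 37 C compound exposure with 20 nM CPT in Tdp1-knockout DT40 cells stably expressing hTDP1, seeded 400/well; qHTS titration format.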
Starred values were filed as active, the others as inactive; ? = inconclusive; . = no result shown; [ ] = remark or other dose. The list is not random: actives were taken first. Their share in the collection is about 18%. Calls follow the shape of the dose curve; as a rule, active = well fitted curve in the direction sought with a large enough effect; inconclusive = small, poorly fitted or top-dose-only effect, or another doubt; inactive = no such curve, though single readings can be large; an effect the other way counts as inactive or inconclusive. % is scaled to controls: 0 for no effect and ±100 for the full control effect; potency is read from the fitted curve at half-maximal effect.

SMILES	KAT2A inh	PLK1 PBD block	VDR inhibitor	TDP1 block	DT40 TDP1 no CPT	DT40 TDP1 CPT
CCOC(=O)C1CCCN(C(=O)Cn2ncc3c(C)n(Cc4ccccc4F)c(C)c3c2=O)C1 (stereo not given)	0%	.	12%	5%	18µM*	26µM*
CCC(=O)Nc1ccc2nc(C3CC3)n(Cc3ccc(C(C)(C)C)cc3)c(=O)c2c1	-1%	12µM*	?	.	15µM*	18µM*
O=C(Cc1ccccc1)Nc1cc(-c2nc3cc(Cl)ccc3o2)ccc1Cl	-1%	.	-3%	5%	.	.
Cc1ccc(SCC(=O)OCc2csc(CC(=O)Nc3ccccc3C)n2)cc1C	-12%	-5%	16%	0%	1%	-27%
CCOc1ccc(NC(=O)COc2nsnc2N2CCOCC2)cc1	-6%	4%	7%	3%	13µM*	16µM*
Cc1cccc(NC(=O)C2CCN(S(=O)(=O)c3ccc(F)cc3)CC2)c1C	-5%	.	23%	.	-17%	-3%
CC1(C)OC(=O)C2=C(CC(CCc3ccccc3)OC2c2ccccc2)O1 (stereo not given)	.	2%	.	.	21µM*	13µM*
COc1ccc2nc(NC(=O)c3nc(S(=O)(=O)Cc4ccccc4F)ncc3Cl)sc2c1	?	.	-5%	0%	1.5µM*	0.92µM*
CCOC(=O)C1=C(NC(=S)NC(=O)c2ccccc2)c2ccccc2CC1C(C)C (stereo not given)	-19%	-10%	7%	5%	23µM*	?
COc1ccc(-c2nnc(SCC(=O)Nc3cccc(Cl)c3C)nc2-c2ccc(OC)cc2)cc1	-6%	.	5%	8%	10µM*	?
O=C1NC(=O)C2C1C(c1cccs1)NN2Cc1ccccc1 (stereo not given)	10%	-9%	9%	3%	29µM*	29µM*
O=C(Cc1ccc(F)cc1)N1CCN(c2ccc([N+](=O)[O-])cc2)CC1	?	-5%	-23%	.	?	21µM*
O=c1cc(-c2ccc(O)c(O)c2)oc2cc(OC3OC(CO)C(O)C(O)C3O)cc(O)c12 (stereo not given)	.	.	.	8%[56.1 µM]	-2%	5%
COc1ccc(OCCCC(=O)Nc2cccc(SC)c2)cc1	20%	-11%	-9%	1%	-19%	-3%
O=C(CSc1nnnn1-c1cccc2ccccc12)NC(C(=O)O)(c1ccccc1)c1ccccc1	-1%	-9%	-11%	-3%	10%	29%
CN1CCc2nc3ccc(Cl)cc3c(-c3ccccc3Cl)c2C1	0%	-5%	-19%	9%	?	?
C=C1C(O)[C@@H]2O[C@]3(CC[C@H](/C=C/C(C)[C@@H]4CC(C)=CC5(O[C@H](C[C@@](C)(O)CO)CCC5O)O4)O3)CC[C@H]2O[C@@H]1C(O)CC(C)[C@H]1OC2(CCCCO2)CCC1C (stereo not given in full)	2%	-7%	6%	0%	3.3µM*	1.5µM*
Cc1cccc2c1-c1sc(C(=O)NCc3ccc(Cl)cc3)cc1CO2	-4%	.	-15%	-1%	-17%	-29%
CC(C)=CCC12Oc3cc(O)ccc3C1(O)Oc1cc(O)c([C@H]3C=C(C)CC(c4ccc(O)cc4O)[C@H]3C(=O)c3ccc(O)cc3O)c(O)c1C2=O (stereo not given in full)	.	-9%	-23%	.	26µM*	?
O=C1O[C@H]2[C@H](O)[C@@H]1OC(O)[C@H]2O (stereo not given in full)	.	.	.	.	2%	-5%
CC(C)c1cc(C(C)C)c(S(=O)(=O)N2c3ccccc3[C@@]3(Br)C[C@H]4C(=O)N[C@@H](Cc5ccccc5)C(=O)N4[C@@H]23)c(C(C)C)c1	.	-5%	-12%	.	12µM*	12µM*
CCc1ccc(-n2nc(C)c3c(C(=O)Nc4cc(OC)cc(OC)c4)cc(C)nc32)cc1	-5%	.	-3%	-1%	?	?
N#Cc1c(/N=C/c2cc3ccccc3s2)sc2c1CCC2	2%	-21%	8%	1%[56.1 µM]	23µM*	?
CCOC(=O)N=S(N)(=O)c1ccc(Cl)cc1 (stereo not given)	1%	11µM*	-4%	2%	?	?
CCOC(=O)C1CCN(C(=O)c2ccc(C)c(NC(=O)c3nsc4ccccc34)c2)CC1	-12%	.	2%	3%	23µM*	?
SMILES	KAT2A inh	PLK1 PBD block	VDR inhibitor	TDP1 block	DT40 TDP1 no CPT	DT40 TDP1 CPT
CCSc1ncc(/C=N/Nc2ccccc2)n1C	3%	7.5µM*	-13%	8%	16µM*	23µM*
FC(F)Oc1ccc(NC(=S)NCc2ccccc2)cc1Cl	-7%	-8%	4%	0%	?	16µM*
O=C(CN1CCc2cc3c(cc2C1)OCCCO3)Nc1c(F)cccc1F	-6%	-6%	7%	6%	?	23µM*
CC(=O)Nc1cccc(CCc2nc3ccccc3[nH]2)c1	-8%	?	71µM*	.	18µM*	?
CC1(C)OC(=O)C2(Cc3ccccc3N3CCCC32)C(=O)O1 (stereo not given)	.	.	-16%	.	.	.
C=CC(=O)Nc1cccc(Nc2nc(N[C@H]3CC[C@H](N(C)C)CC3)nc3c2ncn3C(C)C)c1	.	-6%	6%	.	0.21µM*	0.15µM*
CN(C)c1ccc(CC(=O)N2CCCCC2c2cc(C(=O)Nc3cccc(C#N)c3)no2)cc1 (stereo not given)	.	-9%	.	.	23µM*	?
Cc1ccc(Cl)cc1N1CCN(c2nc3ccc(C(=O)c4ccccc4)cc3n3cnnc23)CC1	-3%	.	-6%	3%	23µM*	18µM*
COc1cccc(N2CCN(C(=O)C3CCN(C(=O)Nc4ccccc4)CC3)CC2)c1	.	0%	.	.	-3%	-11%
COC(=O)c1c(NC(=O)c2nc(SCc3cccc(C)c3)ncc2Cl)sc2c1CCCC2	-10%	.	0%	0%	-3%	-20%
CC1=C(C(=O)OCc2cc(C)on2)N2C(=O)[C@@H](NC(=O)OCc3cc(C)on3)[C@H]2SC1	-5%	?	-19%	-3%	-19%	-23%
CC(C)(C)c1ccc(C(=O)N2CCC(=O)N(C(COCc3ccccc3)Cc3ccccc3)CC2)cc1 (stereo not given)	-14%	3%	-9%	5%	21µM*	15µM*
